Results published in PubChem BioAssay (NCI).
About 83,000 compounds went through this panel and 20% of them were active in at least one assay; those are over-represented in the sample as a whole.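 Assay: single dose, 48 h. Readout: percent growth (0 = no net growth; negative = cell death). Active: <10.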 The source made the active and inactive calls.

System: SNB-75 CNS
Assay: NCI-60 one-dose screen, 48 h (100 = growth as untreated, 0 = no growth, -100 = all killed)
Settings: 10 µM

Row | Compound | growth
1 | CCCCCCCCCCCC(=O)NCCCN(C)C | 75.2% (inactive)
2 | Nc1ccc(C2=CC(c3ccc(Cl)cc3)N3C=CSC3=N2)cc1 (centres undefined) | -15.6% (active)
3 | CC(=O)n1nc(C(=O)OC(C)(C)C)c2cc(F)c(F)cc21 | 80.2% (inactive)
4 | COC(=O)c1c(C)nc(Nc2nc3ccccc3s2)nc1-c1ccc(Cl)cc1Cl | 87.2% (inactive)
5 | O=C(O)CCCCSCCCCC(=O)O | 95.7% (inactive)
6 | COc1cc(-c2nc3ccc(C)cc3[nH]2)ccc1OCC(=O)N=Nc1c(O)[nH]c2ccccc12 | -34.8% (active)
7 | CC1=CSC2=NC(c3ccc(Cl)c(Cl)c3)=CC(c3ccc(Cl)cc3)N12 (centres undefined) | -21.8% (active)
8 | COc1ccc(Nc2ccnc(N3CCN(c4ccnc5cc(Cl)ccc45)CC3)n2)cc1 | -20.9% (active)
9 | Cn1cnc([N+](=O)[O-])c1/C=C1\Oc2ccc(Cl)cc2C1=O | 83.6% (inactive)
10 | CCOC(=O)Cn1nnc(-c2ccc(OCc3ccccc3F)cc2)n1 | 57.8% (inactive)
11 | COc1ccc(/C(CS(=O)(=O)c2ccccc2)=N\O)cc1 | 87% (inactive)
12 | COc1ccc(S(=O)(=O)Nc2cc(/C=C\c3cc(OC)c(OC)c(OC)c3)ccc2OC)cc1 | -2.76% (active)
13 | COc1ccc2nc(C)cc(Nc3ccc(Cl)cc3)c2c1 | 102% (inactive)
14 | COc1cc(-c2nc3ccc(C)cc3[nH]2)ccc1OCc1nnc(-c2ccc(CC(C)C)cc2)o1 | 83.9% (inactive)
15 | Cc1noc(C)c1-c1ccc2nc(NC(=O)[C@H]3CCN(C#N)C3)cn2c1 | 67.7% (inactive)
16 | COc1ccc(COC(=O)CC(C)C)cc1 | 91.9% (inactive)
17 | Cc1ccc(-n2nnc3c(sc4ccccc43)c2=O)cc1 | 31.4% (inactive)

Row | Compound | growth
18 | Nc1ccn([C@@H]2O[C@H](COP(=O)(O)O[C@@H]3C[C@H](n4cc(F)c(=O)[nH]c4=O)O[C@@H]3COP(=O)(O)O[C@@H]3C[C@H](n4cc(F)c(=O)[nH]c4=O)O[C@@H]3COP(=O)(O)O[C@@H]3C[C@H](n4cc(F)c(=O)[nH]c4=O)O[C@@H]3COP(=O)(O)O[C@@H]3C[C@H](n4cc(F)c(=O)[nH]c4=O)O[C@@H]3COP(=O)(O)O[C@@H]3C[C@H](n4cc(F)c(=O)[nH]c4=O)O[C@@H]3COP(=O)(O)O[C@@H]3C[C@H](n4cc(F)c(=O)[nH]c4=O)O[C@@H]3COP(=O)(O)O[C@@H]3C[C@H](n4cc(F)c(=O)[nH]c4=O)O[C@@H]3COP(=O)(O)O[C@@H]3C[C@H](n4cc(F)c(=O)[nH]c4=O)O[C@@H]3COP(=O)(O)O[C@@H]3C[C@H](n4cc(F)c(=O)[nH]c4=O)O[C@@H]3COP(=O)(O)O[C@@H]3C[C@H](n4cc(F)c(=O)[nH]c4=O)O[C@@H]3COP(=O)(O)OCCOCCOCCOCCOCCOCCO)[C@H](O)C2O)c(=O)n1 (some centres undefined) | 86.3% (inactive)
19 | COc1ccc(-c2nnc(COc3ccc(NC(=O)Nc4cccc(C(F)(F)F)c4)cc3F)o2)cc1 | 79.6% (inactive)
20 | Fc1ccc(Nc2ccnc(N3CCN(c4ccnc5cc(Cl)ccc45)CC3)n2)cc1 | 74.2% (inactive)
21 | CCOC(=O)c1cc(-c2ccccc2)nc(N)n1 | 84.7% (inactive)
22 | CC1(CO)CCCC12OCCO2 (centres undefined) | 97.2% (inactive)
23 | CCc1c(C)[nH]c(=O)c(C(N)=O)c1C#N | 99.9% (inactive)
24 | CCOc1ccc2c(c1)CC[C@@H]1[C@@H]2CC[C@]2(C)[C@@H](O)[C@@H](O)C[C@@H]12 | 107% (inactive)
25 | COc1ccc(OC)c([N+](=O)[O-])c1C=O | 85.8% (inactive)
26 | CCOC(=O)Nc1ccc2c(c1)C(=O)N(CC)c1ccccc1O2 | 27.3% (inactive)
27 | Cc1ccc(C)c2c1sc1nc3n[nH]c(N)c3c(=N)n12 | 88.5% (inactive)
28 | c1ccc(CC(NCCNC(Cc2ccccc2)c2ccccc2)c2ccccc2)cc1 (centres undefined) | 63.3% (inactive)
29 | Cc1ccc2nc(-c3ccc(OCC(=O)N=Nc4c(O)[nH]c5ccccc45)cc3)[nH]c2c1 | 109% (inactive)
30 | COc1ccc2c(=O)cc(C(Cl)(Cl)Cl)oc2c1 | -78.3% (active)
31 | c1ccc(OCCC[P+](c2ccccc2)(c2ccccc2)c2ccccc2)cc1 | -5.17% (active)
32 | COc1cc(CSc2nc3ccc(C)cc3c(=O)n2Cc2ccccc2)cc(OC)c1OC | -4.08% (active)
33 | C[N+]1=C(/C=C/c2ccc(I)cc2)C(C)(C)c2ccccc21 | 95.9% (inactive)
34 | COc1ccccc1S(=O)(=O)Nc1ccc2c(c1)CN(C)C(=O)N2 | 17.5% (inactive)
